Measured values from PubChem BioAssay AID1159580 (chemical genetic matrix, 2015).
The campaign covered roughly 5,500 compounds. About 2,000 (36%) were called active. About 18% were inconclusive and are not listed. No stated cut-off is given here; in the data, active means normalized growth mostly below about 0.91 (no sharp cut-off); inconclusive means no clear call, values can overlap the other calls; inactive means mostly above about 0.92. The list shows a part of the results.

Test: chemical genetic growth profiling, strain panel (AID 1159580);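 further: tested at 20 µM; growth read once vehicle control cultures reached saturation at 30 °C; 1 = growth at the plate median or of vehicle wells; lower values mean less growth of the strain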
Details: growth OD

Measured: normalized growth

CN[C@@H]1[C@@H](O[C@H]2O[C@H](CO)[C@@H](N)[C@H](O)[C@H]2O)O[C@H]2C[C@@H](N)[C@H](O[C@H]3[C@H](O)[C@@H](O)[C@H](N)C[C@@H]3N)O[C@@H]2[C@@H]1O
inactive: S. cerevisiae deletion strains, locus YKL009W, strain mrt4, hits give low values 0.996 | S. cerevisiae deletion strains, locus YKL068W, hits give low values 1.01 | S. cerevisiae deletion strains, locus YKL085W, strain MDH1 (second series), hits give low values 0.982 | S. cerevisiae deletion strains, locus YKL085W, strain MDH1, hits give low values 0.982 | S. cerevisiae deletion strains, locus YKL160W, strain elf1, hits give low values 1.01 | S. cerevisiae deletion strains, locus YKL190W, strain CNB1, hits give low values 1 | S. cerevisiae deletion strains, locus YKR001C, strain vps1, hits give low values 0.989 | S. cerevisiae deletion strains, locus YKR026C, strain gcn3, hits give low values 1 | S. cerevisiae deletion strains, locus YKR091W, strain srl3, hits give low values 1 | S. cerevisiae deletion strains, locus YLL001W, strain dnm1, hits give low values 1.02 | S. cerevisiae deletion strains, locus YLL026W, hits give low values 1.01 | S. cerevisiae deletion strains, locus YLL041C, strain sdh2, hits give low values 0.997 | S. cerevisiae deletion strains, locus YLR027C, strain aat2, hits give low values 1.01 | S. cerevisiae deletion strains, locus YLR039C, strain RIC1, hits give low values 1.07 | S. cerevisiae deletion strains, locus YLR058C, strain SHM2, hits give low values 1.01 | S. cerevisiae deletion strains, locus YLR102C, strain apc9, hits give low values 1.01 | S. cerevisiae deletion strains, locus YLR113W, strain HOG1, hits give low values 0.939 | S. cerevisiae deletion strains, locus YLR221C, strain rsa3, hits give low values 1 | S. cerevisiae deletion strains, locus YLR258W, strain gsy2, hits give low values 1 | S. cerevisiae deletion strains, locus YLR262C, strain YPT6 (second series), hits give low values 1 | S. cerevisiae deletion strains, locus YLR262C, strain YPT6, hits give low values 1.05 | S. cerevisiae deletion strains, locus YLR268W, strain sec22, hits give low values 0.981 | S. cerevisiae deletion strains, locus YLR320W, strain mms22, hits give low values 0.991 | S. cerevisiae deletion strains, locus YLR330W, strain CHS5, hits give low values 1.01 | S. cerevisiae deletion strains, locus YLR342W, strain FKS1 (second series), hits give low values 1.07 | S. cerevisiae deletion strains, locus YLR342W, strain FKS1, hits give low values 1.02 | S. cerevisiae deletion strains, locus YLR357W, strain rsc2, hits give low values 0.996 | S. cerevisiae deletion strains, locus YLR370C, strain arc18, hits give low values 1.01 | S. cerevisiae deletion strains, locus YLR371W, strain rom2, hits give low values 1.01 | S. cerevisiae deletion strains, locus YLR384C, strain iki3, hits give low values 1 | S. cerevisiae deletion strains, locus YLR418C, strain cdc73, hits give low values 0.99 | S. cerevisiae deletion strains, locus YML016C, strain PPZ1, hits give low values 1 | S. cerevisiae deletion strains, locus YML032C, strain rad52, hits give low values 1.01 | S. cerevisiae deletion strains, locus YML120C, strain ndi1, hits give low values 1 | S. cerevisiae deletion strains, locus YML124C, strain tub3, hits give low values 0.995 | S. cerevisiae deletion strains, locus YMR058W, strain fet3, hits give low values 1.02 | S. cerevisiae deletion strains, locus YMR078C, strain ctf18, hits give low values 1.02 | S. cerevisiae deletion strains, locus YMR125W, strain sto1, hits give low values 0.988 | S. cerevisiae deletion strains, locus YMR129W, hits give low values 0.986 | S. cerevisiae deletion strains, locus YMR205C, strain PFK2, hits give low values 1.02 | S. cerevisiae deletion strains, locus YMR223W, strain ubp8, hits give low values 0.913 | S. cerevisiae deletion strains, locus YMR231W, strain pep5, hits give low values 1.01 | S. cerevisiae deletion strains, locus YMR263W, strain SAP30, hits give low values 0.991 | S. cerevisiae deletion strains, locus YMR307W, strain GAS1, hits give low values 1.03 | S. cerevisiae deletion strains, locus YNL067W, strain RPL9B, hits give low values 0.988 | S. cerevisiae deletion strains, locus YNL071W, strain lat1, hits give low values 0.995 | S. cerevisiae deletion strains, locus YNL128W, strain TEP1, hits give low values 1.03 | S. cerevisiae deletion strains, locus YNL153C, strain GIM3, hits give low values 0.98 | S. cerevisiae deletion strains, locus YNL183C, strain NPR1, hits give low values 0.916 | S. cerevisiae deletion strains, locus YNL209W, strain ssb2, hits give low values 0.996 | S. cerevisiae deletion strains, locus YNL233W, strain BNI4, hits give low values 1 | S. cerevisiae deletion strains, locus YNL248C, strain rpa49, hits give low values 0.999 | S. cerevisiae deletion strains, locus YNL250W, strain rad50, hits give low values 1.01 | S. cerevisiae deletion strains, locus YNL271C, strain bni1, hits give low values 0.997 | S. cerevisiae deletion strains, locus YNL298W, strain CLA4, hits give low values 1.01 | S. cerevisiae deletion strains, locus YNL307C, strain MCK1, hits give low values 1.02 | S. cerevisiae deletion strains, locus YNL322C, strain KRE1 (second series), hits give low values 1 | S. cerevisiae deletion strains, locus YNL322C, strain KRE1, hits give low values 1.01 | S. cerevisiae deletion strains, locus YNR049C, strain mso1, hits give low values 0.999 | S. cerevisiae deletion strains, locus YNR052C, strain pop2, hits give low values 0.996 | S. cerevisiae deletion strains, locus YOL006C, strain TOP1, hits give low values 1 | S. cerevisiae deletion strains, locus YOL012C, strain htz1 0.612 | S. cerevisiae deletion strains, locus YOL147C, strain pex11, hits give low values 1 | S. cerevisiae deletion strains, locus YOR001W, strain rrp6, hits give low values 1 | S. cerevisiae deletion strains, locus YOR061W, strain CKA2, hits give low values 1.01 | S. cerevisiae deletion strains, locus YOR069W, strain VPS5, hits give low values 1 | S. cerevisiae deletion strains, locus YOR070C, strain gyp1, hits give low values 1 | S. cerevisiae deletion strains, locus YOR080W, strain dia2, hits give low values 1.01 | S. cerevisiae deletion strains, locus YOR083W, strain WHI5, hits give low values 1.01 | S. cerevisiae deletion strains, locus YOR106W, strain vam3, hits give low values 1.01 | S. cerevisiae deletion strains, locus YOR136W, strain idh2, hits give low values 1.01 | S. cerevisiae deletion strains, locus YOR144C, strain elg1, hits give low values 1 | S. cerevisiae deletion strains, locus YOR184W, strain ser1, hits give low values 1.03 | S. cerevisiae deletion strains, locus YOR231W, strain MKK1, hits give low values 0.951 | S. cerevisiae deletion strains, locus YOR265W, strain rbl2, hits give low values 1.01 | S. cerevisiae deletion strains, locus YOR270C, strain vph1, hits give low values 1.2 | S. cerevisiae deletion strains, locus YOR290C, strain snf2, hits give low values 0.991 | S. cerevisiae deletion strains, locus YOR316C, strain cot1, hits give low values 1.01 | S. cerevisiae deletion strains, locus YPL051W, strain arl3, hits give low values 1.02 | S. cerevisiae deletion strains, locus YPL055C, strain LGE1, hits give low values 0.984 | S. cerevisiae deletion strains, locus YPL078C, strain atp4, hits give low values 1.03 | S. cerevisiae deletion strains, locus YPL106C, strain sse1, hits give low values 0.975 | S. cerevisiae deletion strains, locus YPL240C, strain hsp82, hits give low values 0.995 | S. cerevisiae deletion strains, locus YPL241C, strain CIN2, hits give low values 1 | S. cerevisiae deletion strains, locus YPL256C, strain CLN2, hits give low values 1.02 | S. cerevisiae deletion strains, locus YPR119W, strain clb2, hits give low values 1.01 | S. cerevisiae deletion strains, locus YPR141C, strain kar3, hits give low values 1 | S. cerevisiae deletion strains, locus YPR163C, strain tif3, hits give low values 1 | S. cerevisiae deletion strains, locus YPR167C, strain met16, hits give low values 0.991 | S. cerevisiae deletion strains, strain wtn01, hits give low values 0.988 | S. cerevisiae strains, strain wild type, hits give low values 1.02
